The source of these data is ChEMBL document CHEMBL1961873, “Compounds: GSK PKIS; Assays: Nanosyn kinase panel” (2012).

Assay [1] concerns the target Mitogen-activated protein kinase kinase kinase kinase 4 (Homo sapiens) (UniProt O95819). The settings on record: at 1 µM.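 Also: reported figure is an averaged inhibition value.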
The target in assay [2] is Dual specificity mitogen-activated protein kinase kinase 1 (Homo sapiens) (UniProt Q02750). The settings on record: at 0.1 µM.
For assay [3] the target is unchanged. The following applies: at 1 µM.
Assay [4] addresses Misshapen-like kinase 1 (Homo sapiens) (UniProt Q8N4C8). The following applies: at 0.1 µM.
Assay [5] has the same target. The following applies: at 1 µM.
For assay [6], the target named is T1, Serine/threonine-protein kinase 4 (Homo sapiens) (UniProt Q13043).
T1 sequence (whole entry): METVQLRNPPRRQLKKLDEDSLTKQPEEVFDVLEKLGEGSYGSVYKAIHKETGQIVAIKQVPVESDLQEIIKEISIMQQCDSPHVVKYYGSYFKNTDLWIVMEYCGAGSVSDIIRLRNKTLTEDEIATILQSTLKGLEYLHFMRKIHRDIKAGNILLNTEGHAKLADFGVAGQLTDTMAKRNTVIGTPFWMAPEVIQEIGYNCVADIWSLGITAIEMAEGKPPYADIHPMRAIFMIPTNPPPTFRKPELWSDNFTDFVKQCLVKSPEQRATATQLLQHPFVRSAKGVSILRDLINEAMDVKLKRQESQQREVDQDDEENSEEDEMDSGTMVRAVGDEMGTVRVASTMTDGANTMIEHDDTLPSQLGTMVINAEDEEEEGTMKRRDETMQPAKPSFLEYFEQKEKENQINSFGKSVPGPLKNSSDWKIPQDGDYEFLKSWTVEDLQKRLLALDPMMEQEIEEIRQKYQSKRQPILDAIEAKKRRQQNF
The settings on record: at 0.1 µM.

Assay [7] deals with T1, Serine/threonine-protein kinase 4 (Homo sapiens). The following applies: at 1 µM.
For assay [8], the target named is T2, Serine/threonine-protein kinase 3 (Homo sapiens) (UniProt Q13188).
T2 sequence (whole entry): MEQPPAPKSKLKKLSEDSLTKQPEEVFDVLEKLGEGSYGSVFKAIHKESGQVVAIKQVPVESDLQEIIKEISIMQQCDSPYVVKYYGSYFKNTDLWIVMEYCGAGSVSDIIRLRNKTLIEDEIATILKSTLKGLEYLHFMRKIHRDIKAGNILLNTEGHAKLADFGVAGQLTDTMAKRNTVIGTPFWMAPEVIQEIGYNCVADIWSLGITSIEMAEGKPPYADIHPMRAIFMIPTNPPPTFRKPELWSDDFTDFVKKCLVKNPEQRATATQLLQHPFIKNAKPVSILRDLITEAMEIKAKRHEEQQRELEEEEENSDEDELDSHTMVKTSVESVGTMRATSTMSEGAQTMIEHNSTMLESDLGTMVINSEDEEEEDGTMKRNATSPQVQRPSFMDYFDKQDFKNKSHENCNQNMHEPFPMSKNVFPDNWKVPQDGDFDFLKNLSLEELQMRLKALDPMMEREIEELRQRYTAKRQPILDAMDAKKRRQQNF
The settings on record: at 0.1 µM.

In assay [9] the target is T2, Serine/threonine-protein kinase 3 (Homo sapiens). The settings on record: at 1 µM.
In assay [10] the target is Serine/threonine-protein kinase 26 (Homo sapiens) (UniProt Q9P289). The settings on record: at 0.1 µM.
Sequence of Serine/threonine-protein kinase 26 (Homo sapiens) (Q9P289 2-416 limits assumed): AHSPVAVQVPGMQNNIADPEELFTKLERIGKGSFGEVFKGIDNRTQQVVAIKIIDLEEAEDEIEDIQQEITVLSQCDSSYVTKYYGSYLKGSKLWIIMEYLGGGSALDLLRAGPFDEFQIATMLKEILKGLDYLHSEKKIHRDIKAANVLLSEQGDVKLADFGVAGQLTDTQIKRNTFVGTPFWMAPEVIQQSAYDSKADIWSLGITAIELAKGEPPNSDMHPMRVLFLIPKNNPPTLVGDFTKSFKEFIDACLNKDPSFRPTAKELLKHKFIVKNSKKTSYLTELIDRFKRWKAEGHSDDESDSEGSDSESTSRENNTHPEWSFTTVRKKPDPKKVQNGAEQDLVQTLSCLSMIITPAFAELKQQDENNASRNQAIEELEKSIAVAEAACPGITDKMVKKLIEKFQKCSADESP
For assay [11] the target is unchanged. The settings on record: at 1 µM.
Assay [12] has as its target Serine/threonine-protein kinase PAK 1 (Homo sapiens) (UniProt Q13153). The following applies: at 0.1 µM.
Assay [13] shares this target. The settings on record: at 1 µM.
The target in assay [14] is Serine/threonine-protein kinase PAK 2 (Homo sapiens) (UniProt Q13177). The settings on record: at 0.1 µM.
Assay [15] shares this target. The following applies: at 1 µM.
Assay [16] concerns the target Serine/threonine-protein kinase PAK 3 (Homo sapiens) (UniProt O75914). The following applies: at 0.1 µM.
Assay [17] shares this target. The settings on record: at 1 µM.
Assay [18] concerns the target Serine/threonine-protein kinase PAK 5 (Homo sapiens) (UniProt Q9P286). The following applies: at 0.1 µM.
For assay [19] the target is unchanged. The settings on record: at 1 µM.
The target in assay [20] is Serine/threonine-protein kinase PAK 6 (Homo sapiens) (UniProt Q9NQU5). The following applies: at 0.1 µM.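 Also: mean PAK6 inhibition reported from the GSK PKIS screen.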
Sequence of Serine/threonine-protein kinase PAK 6 (Homo sapiens) (Q9NQU5 whole entry, looked up): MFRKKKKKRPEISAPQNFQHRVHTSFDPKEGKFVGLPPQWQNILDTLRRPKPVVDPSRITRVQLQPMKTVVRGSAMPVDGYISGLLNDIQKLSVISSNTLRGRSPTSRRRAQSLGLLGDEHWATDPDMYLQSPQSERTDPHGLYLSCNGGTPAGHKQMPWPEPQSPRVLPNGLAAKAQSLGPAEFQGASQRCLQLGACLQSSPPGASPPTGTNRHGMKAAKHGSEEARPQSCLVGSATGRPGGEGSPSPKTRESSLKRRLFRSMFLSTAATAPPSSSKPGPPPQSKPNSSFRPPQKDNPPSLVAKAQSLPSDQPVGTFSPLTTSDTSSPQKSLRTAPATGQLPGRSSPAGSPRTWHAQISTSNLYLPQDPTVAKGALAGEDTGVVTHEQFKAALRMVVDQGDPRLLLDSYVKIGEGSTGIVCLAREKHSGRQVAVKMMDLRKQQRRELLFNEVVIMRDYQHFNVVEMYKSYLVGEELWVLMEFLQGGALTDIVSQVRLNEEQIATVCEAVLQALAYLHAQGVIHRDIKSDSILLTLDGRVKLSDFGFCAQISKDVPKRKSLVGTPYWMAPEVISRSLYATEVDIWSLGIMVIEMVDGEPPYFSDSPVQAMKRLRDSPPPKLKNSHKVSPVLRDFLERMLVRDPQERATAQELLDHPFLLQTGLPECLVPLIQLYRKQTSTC

Sequence of Dual specificity mitogen-activated protein kinase kinase 1 (Homo sapiens) (Q02750 whole entry): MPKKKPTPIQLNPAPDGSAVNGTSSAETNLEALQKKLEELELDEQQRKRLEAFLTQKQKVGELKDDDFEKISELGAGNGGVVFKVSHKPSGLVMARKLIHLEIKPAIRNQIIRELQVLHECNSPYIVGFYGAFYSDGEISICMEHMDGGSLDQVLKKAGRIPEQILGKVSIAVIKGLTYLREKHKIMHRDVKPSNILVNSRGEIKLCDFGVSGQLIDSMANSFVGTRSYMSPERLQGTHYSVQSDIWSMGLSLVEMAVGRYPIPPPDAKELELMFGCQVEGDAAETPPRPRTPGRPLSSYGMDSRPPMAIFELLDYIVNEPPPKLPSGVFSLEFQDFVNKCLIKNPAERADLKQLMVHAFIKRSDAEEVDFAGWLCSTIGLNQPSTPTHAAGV
Sequence of Serine/threonine-protein kinase PAK 3 (Homo sapiens) (O75914 whole entry, looked up): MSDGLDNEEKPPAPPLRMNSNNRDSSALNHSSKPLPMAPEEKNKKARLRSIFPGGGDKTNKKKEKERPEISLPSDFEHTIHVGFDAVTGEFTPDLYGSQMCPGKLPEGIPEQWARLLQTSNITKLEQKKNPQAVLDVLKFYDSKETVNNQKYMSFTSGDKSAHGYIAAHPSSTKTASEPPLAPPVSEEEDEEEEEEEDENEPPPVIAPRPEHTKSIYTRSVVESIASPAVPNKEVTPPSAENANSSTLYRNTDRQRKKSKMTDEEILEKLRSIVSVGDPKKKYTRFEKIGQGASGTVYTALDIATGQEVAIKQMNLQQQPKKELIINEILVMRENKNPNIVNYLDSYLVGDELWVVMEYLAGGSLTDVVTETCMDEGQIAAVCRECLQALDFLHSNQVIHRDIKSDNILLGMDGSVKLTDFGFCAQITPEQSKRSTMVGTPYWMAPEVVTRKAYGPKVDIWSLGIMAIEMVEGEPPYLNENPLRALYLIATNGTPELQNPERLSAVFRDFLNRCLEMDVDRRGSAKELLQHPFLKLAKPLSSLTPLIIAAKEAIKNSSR
Sequence of Serine/threonine-protein kinase PAK 5 (Homo sapiens) (Q9P286 whole entry, looked up): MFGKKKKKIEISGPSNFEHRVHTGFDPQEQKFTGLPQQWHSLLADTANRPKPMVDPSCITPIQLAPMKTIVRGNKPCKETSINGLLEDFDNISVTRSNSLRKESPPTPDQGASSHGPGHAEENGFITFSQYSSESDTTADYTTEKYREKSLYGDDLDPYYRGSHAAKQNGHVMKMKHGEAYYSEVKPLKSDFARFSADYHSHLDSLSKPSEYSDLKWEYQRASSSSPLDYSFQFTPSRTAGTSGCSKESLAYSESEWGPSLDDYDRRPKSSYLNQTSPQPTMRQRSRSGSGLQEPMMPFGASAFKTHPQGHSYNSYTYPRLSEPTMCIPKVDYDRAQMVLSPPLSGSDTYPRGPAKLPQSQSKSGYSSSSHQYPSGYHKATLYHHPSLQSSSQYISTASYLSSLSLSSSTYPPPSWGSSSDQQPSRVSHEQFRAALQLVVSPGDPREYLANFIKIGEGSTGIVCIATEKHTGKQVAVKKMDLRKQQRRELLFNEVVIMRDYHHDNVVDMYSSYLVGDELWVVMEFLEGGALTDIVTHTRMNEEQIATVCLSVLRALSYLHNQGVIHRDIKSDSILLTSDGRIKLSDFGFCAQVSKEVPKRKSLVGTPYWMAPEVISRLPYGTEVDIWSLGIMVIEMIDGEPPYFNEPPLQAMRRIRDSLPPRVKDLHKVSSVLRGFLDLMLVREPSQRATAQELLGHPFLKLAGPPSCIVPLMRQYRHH
Sequence of Misshapen-like kinase 1 (Homo sapiens) (Q8N4C8 whole entry, looked up): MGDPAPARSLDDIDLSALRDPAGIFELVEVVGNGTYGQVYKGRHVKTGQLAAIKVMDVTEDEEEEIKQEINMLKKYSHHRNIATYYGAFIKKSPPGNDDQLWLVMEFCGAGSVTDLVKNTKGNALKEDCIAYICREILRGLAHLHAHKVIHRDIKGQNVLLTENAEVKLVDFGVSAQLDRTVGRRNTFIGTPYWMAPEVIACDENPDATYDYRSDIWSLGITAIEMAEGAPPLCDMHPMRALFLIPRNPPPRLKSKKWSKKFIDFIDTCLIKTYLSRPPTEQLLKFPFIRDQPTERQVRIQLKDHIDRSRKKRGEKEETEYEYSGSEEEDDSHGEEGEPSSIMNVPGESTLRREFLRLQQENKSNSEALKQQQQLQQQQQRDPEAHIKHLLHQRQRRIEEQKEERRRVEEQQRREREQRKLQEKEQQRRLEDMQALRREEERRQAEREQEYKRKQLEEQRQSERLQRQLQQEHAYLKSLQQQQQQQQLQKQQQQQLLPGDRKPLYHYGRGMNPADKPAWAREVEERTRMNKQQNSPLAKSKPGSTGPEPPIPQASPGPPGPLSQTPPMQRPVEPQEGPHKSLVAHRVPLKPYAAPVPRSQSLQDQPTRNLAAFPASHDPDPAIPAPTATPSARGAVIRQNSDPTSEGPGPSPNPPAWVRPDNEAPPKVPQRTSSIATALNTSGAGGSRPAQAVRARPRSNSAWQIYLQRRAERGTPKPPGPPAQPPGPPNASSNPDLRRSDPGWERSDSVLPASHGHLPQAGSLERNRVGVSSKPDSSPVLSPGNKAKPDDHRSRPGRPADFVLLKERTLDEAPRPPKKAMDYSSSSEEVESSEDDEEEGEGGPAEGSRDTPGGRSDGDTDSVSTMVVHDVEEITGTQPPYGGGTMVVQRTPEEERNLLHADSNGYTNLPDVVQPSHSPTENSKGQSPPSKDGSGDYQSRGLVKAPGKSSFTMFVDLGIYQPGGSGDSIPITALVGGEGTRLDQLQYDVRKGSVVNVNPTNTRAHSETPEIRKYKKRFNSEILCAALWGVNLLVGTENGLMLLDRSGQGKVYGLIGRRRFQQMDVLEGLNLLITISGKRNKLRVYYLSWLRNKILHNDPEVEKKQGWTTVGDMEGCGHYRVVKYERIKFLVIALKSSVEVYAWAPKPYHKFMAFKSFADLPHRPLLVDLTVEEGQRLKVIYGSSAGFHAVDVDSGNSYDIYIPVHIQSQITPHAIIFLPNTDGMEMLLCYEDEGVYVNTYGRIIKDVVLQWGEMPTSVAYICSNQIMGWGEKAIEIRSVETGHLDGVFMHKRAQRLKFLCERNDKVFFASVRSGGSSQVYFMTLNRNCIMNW
Sequence of Serine/threonine-protein kinase PAK 1 (Homo sapiens) (Q13153 whole entry): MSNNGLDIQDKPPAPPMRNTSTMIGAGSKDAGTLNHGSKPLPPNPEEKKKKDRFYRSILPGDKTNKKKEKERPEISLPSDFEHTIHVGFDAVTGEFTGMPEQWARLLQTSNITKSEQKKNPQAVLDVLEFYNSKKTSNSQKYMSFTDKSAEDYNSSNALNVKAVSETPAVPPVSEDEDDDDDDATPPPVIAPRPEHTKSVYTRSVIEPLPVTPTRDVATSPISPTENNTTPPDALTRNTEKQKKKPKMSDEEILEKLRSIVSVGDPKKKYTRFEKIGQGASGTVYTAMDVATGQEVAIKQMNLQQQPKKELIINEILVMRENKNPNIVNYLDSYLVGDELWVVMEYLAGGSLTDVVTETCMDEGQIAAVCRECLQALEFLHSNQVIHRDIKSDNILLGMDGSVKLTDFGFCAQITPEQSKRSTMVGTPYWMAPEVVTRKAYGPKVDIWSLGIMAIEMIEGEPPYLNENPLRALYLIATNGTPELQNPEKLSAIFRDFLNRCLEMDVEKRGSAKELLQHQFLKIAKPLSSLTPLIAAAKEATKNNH

Consider `CCN(CC)S(=O)(=O)c1ccc(OC)c(Nc2ncc(-c3ccccc3)o2)c1`, for which the inhibition (usually the drop in the measured response relative to a control, in per cent) in assay [1] is 7.43%; in assay [2], -0.08%; in [3], 0.32%; in assay [4], 4.58%; in assay [5], 7.11%; in assay [6], 6.37%. Moreover, the inhibition is 11% in [7]; 7% in assay [8]; 9.26% in [9]; 0.95% in [10]; 2.13% in assay [11]; -1.78% in [12]. Moreover, the inhibition was 3.9% in assay [13]; -0.97% in assay [14]; 0.12% in [15]; 0.22% in [16]; 1.76% in [17]; 8.61% in assay [18]. The inhibition in assay [19] is -0.8%; in [20], 5.19%.
Turning to `CNC(=O)c1cccc(C#Cc2cncnc2Nc2ccc(OCc3cccc(F)c3)c(Cl)c2)c1`, the inhibition is 5.4% in assay [1]; 0.1% in assay [2]; 1.05% in assay [3]; -0.5% in assay [4]; 5.14% in assay [5]; 4.83% in [6]. In addition, the inhibition in assay [7] was 8.84%; in assay [8] it was 5.85%; in assay [9], 7.85%; in assay [10], 0.31%; in [11], 4.41%; in assay [12], 2.05%. The inhibition is 1.45% in assay [13]; 0.68% in assay [14]; 1.72% in assay [15]; -0.16% in [16]; 0.51% in assay [17]; 7.61% in [18]. The inhibition in assay [19] is -2.53%; in assay [20], 9.54%.
Regarding `CCCN1CCC(c2ccc(Nc3nc(Nc4cc(F)ccc4C(N)=O)c4cc[nH]c4n3)c(OC)c2)CC1`, the inhibition was found to be 78.9% in assay [1]; 9.27% in [2]; 37.7% in [3]; 21.8% in [4]; 70.2% in assay [5]; 10.6% in [6]. Moreover, the inhibition in assay [7] was 43.9%; in assay [8], 5.71%; in [9], 13.8%; in assay [10], -0.72%; in assay [11], 0.06%; in assay [12], 5.31%. Also, the inhibition worked out at 3.04% in assay [13]; 1.19% in [14]; 2.08% in assay [15]; 4.32% in assay [16]; 5.21% in [17]; 1.36% in assay [18]. For the same molecule, the inhibition in [19] is 22.6%; in assay [20], -9.18%.
In the case of `Cc1cccc2c1NC(=O)/C2=N\Nc1ccc(S(N)(=O)=O)cc1`, the inhibition in [1] stood at 48.9%; in assay [2], 2.57%; in [3], 1.95%; in assay [4] it was 7.44%; in [5] it was 34.6%; in assay [6] it was 6.81%. For the same molecule, the inhibition in assay [7] is 24.4%; in assay [8] it was 7.49%; in assay [9], 15.2%; in [10] it was -2.65%; in assay [11], -4.46%; in [12], 7.85%. In addition, the inhibition in assay [13] came out at 5.96%; in [14], 2.44%; in assay [15], 1.43%; in [16], 3.43%; in [17], 3.88%; in [18], 11.2%. Further, the values for the inhibition in assay [19] and in assay [20] were 2.81% and 3.7%, respectively.
In the case of `CCn1cc(-c2ccnc3[nH]ccc23)c(-c2cccc(NC(=O)Nc3ccc(OCc4ccccc4)cc3)c2)n1`, the inhibition in assay [1] came to 27.8%; in assay [2], 0.08%; in assay [3], 1.59%; in assay [4] it was 3%; in assay [5], 30.9%; in assay [6] it was 1.36%. The inhibition in assay [7] was 1.63%; in assay [8] it was 2.37%; in assay [9] it was 2.77%; in assay [10] it was 0.67%; in assay [11], -5.19%; in [12], 0.97%. Moreover, the inhibition in assay [13] was 0.73%; in assay [14], -0.8%; in [15], -0.35%; in [16], 1.3%; in assay [17] it was 1.28%; in assay [18] it was -1.74%. Besides, the figures for the inhibition in assay [19] and in assay [20] were -3.66% and 5.15%, respectively.
Consider `Nc1nc(-c2ccc(F)cc2)c(-c2ccc3ncccc3n2)s1`, for which the inhibition turned out to be 61.8% in assay [1]; 6.1% in [2]; 4.31% in assay [3]; 13.2% in assay [4]; 47.9% in [5]; 6.16% in assay [6]. Moreover, the inhibition is 6.98% in [7]; 7.16% in [8]; 5.82% in assay [9]; 0.24% in assay [10]; 9.07% in [11]; 6.29% in [12]. Further, the inhibition in [13] came to 6.35%; in [14], 1.67%; in assay [15], 2.07%; in assay [16], 5.1%; in assay [17] it was 5.56%; in assay [18] it was 2.84%. Further, the inhibition came to 4.21% in assay [19] and 1.6% in assay [20].
